Laboratory results published in PubChem BioAssay (NCATS).
Results filed as inconclusive are left out. Activity calls are given as the source filed them. Unless noted, calls come from the whole dose curve; as a rule, active = well fitted curve in the direction sought with a large enough effect; inconclusive = small, poorly fitted or top-dose-only effect, or another doubt; inactive = no such curve, though single readings can be large; an effect the other way counts as inactive or inconclusive. Residues, ends and D or L forms follow the SMILES beside them. *: point of attachment. Cbz = O=C(OCc1ccccc1)*

Tests used:
[1] = Cytometric Cell-Based qHTS for Inhibitors of the mTORC1 Signaling Pathway in MEF (Tsc2-/-, p53-/-) Cells (AID 2660);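 note: percent of cells above a phospho-rpS6 to PI ratio cutoff in each well; series mostly up to about 38 µM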
Outline: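 Tsc2-/-, p53-/- MEFs (empty vector) exposed to compound 24 h at 37 C, fixed, stained with Alexa-488 anti-phospho-rpS6 Ser235/236 and propidium iodide. Acumen laser scanning; phospho-S6/PI ratio thresholded against 7.5 nM rapamycin, reported as % positive cells.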

[2] = High Content Imaging Cell-Based qHTS for Inhibitors of the mTORC1 Signaling Pathway in MEF (Tsc2-/-, p53-/-) Cells (AID 2666);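 note: percent of cells scored positive for phospho-rpS6 Ser235/236 immunostaining by imaging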
Outline: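 Read-out: % positive cells per well, with thresholds from highest- and lowest-signal wells, based on phospho-rpS6 (Ser235/236) intensity normalized to Hoechst nuclear stain. Cells: Tsc2-/-, p53-/- MEFs carrying empty vector; compound 24 hrs, 37 degree Celsius.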

[3] = High Content Imaging Cell-Based qHTS for Inhibitors of the mTORC1 Signaling Pathway in MEF Cells (AID 2667); note: potency is the fitted concentration of half-maximal effect
Outline: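 MEF (Tsc2-/-, p53-/-, WT Tsc2 re-expressed); cpd 24 h, 37 °C; PFA fix; Alexa-488 anti-p-rpS6 Ser235/236, PI, Hoechst; IN Cell imaging; Hoechst/Alexa-488 intensity ratio; % active cells, thresholds set from rapamycin and DMSO wells.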

[4] = Cytometry Cell-Based qHTS for Inhibitors of the mTORC1 Signaling Pathway in MEF cells (AID 2668); note: potency is the fitted concentration of half-maximal effect
Outline: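 Pathway inhibition in WT Tsc2-rescued Tsc2-/-, p53-/- MEFs is measured as the Alexa-488 phospho-rpS6 to propidium iodide intensity ratio after 24 hrs of compound at 37 degree Celsius. PI-stained cell number gives viability.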

[5] = target: Ubiquitin carboxyl-terminal hydrolase 2 (Homo sapiens) (UniProt O75604); test: qHTS Validation Assay for Inhibitors of Ubiquitin-specific Protease USP2a Using CHOP2 as the Reporter (AID 463106); note: potency is the fitted concentration of half-maximal effect
Outline: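 USP2 core (10nM final) was preincubated with compound for 30min at RT in 20mM Tris-HCl pH 8.0, 2mM CaCl2, 2mM beta-mercaptoethanol, 0.05% CHAPS. Ub-CHOP2 and reporter substrate (25nM each) were added, and fluorescence (Ex 485/Em 531nm) was read after 60min.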

[6] = target: DNA polymerase III PolC-type (Bacillus subtilis (strain 168)) (UniProt P13267); test: qHTS Validation Assay for the Inhibitors of DNA Replication in Gram-Positive Bacteria (AID 485295); note: potency is the fitted concentration of half-maximal effect
Outline: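 Primed replication of single-stranded M13Gori by a four-protein B. subtilis holoenzyme is measured at room temperature. Double-stranded product is quantified by PicoGreen fluorescence after an EDTA stop; inhibition is scaled between DMSO and EDTA controls.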

[7] = target: Tumor susceptibility gene 101 protein (Homo sapiens) (UniProt Q99816); test: qHTS Validation Assay for Iinhibitors of HIV-1 Budding by Blocking the Interaction of PTAP/TSG101 (AID 485342; calls by dose curve)
Outline: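 Fluorescence anisotropy measured PTAP-Tsg101 interaction. Final concentrations were 10 uM protein domain and 50 nM labeled peptide, equilibrated 20 min at room temperature.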

[8] = Validation screen for small molecules that induce DNA re-replication in MCF 10A normal breast cells (AID 463097); note: nearly all actives have a fitted effect of over 60% in size; note: potency is the fitted concentration of half-maximal effect
Outline: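 DNA re-replication was detected as a rise in nuclei with elevated Hoechst fluorescence after a 48 hr compound exposure of MCF 10A cells at 37 C.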

[9] = qHTS Validation Assay to Find Inhibitors of Chronic Active B-Cell Receptor Signaling (AID 485345; active = well fitted curve in the direction sought with a large enough effect in the main read-out, with a control signal flat, not every such curve was filed as active)
Outline: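 TMD8 ABC-DLBCL cells with dox-inducible green luciferase–IκBα fusion and red native luciferase; compounds 46 uM–3 nM, 4 h at 37C with doxycycline in 0.5% FBS IMDM. Green/red ratio normalized to basal and 10 uM MG-132.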

Measured: Potency

Sequence of Ubiquitin carboxyl-terminal hydrolase 2 (Homo sapiens) (O75604 whole entry, looked up): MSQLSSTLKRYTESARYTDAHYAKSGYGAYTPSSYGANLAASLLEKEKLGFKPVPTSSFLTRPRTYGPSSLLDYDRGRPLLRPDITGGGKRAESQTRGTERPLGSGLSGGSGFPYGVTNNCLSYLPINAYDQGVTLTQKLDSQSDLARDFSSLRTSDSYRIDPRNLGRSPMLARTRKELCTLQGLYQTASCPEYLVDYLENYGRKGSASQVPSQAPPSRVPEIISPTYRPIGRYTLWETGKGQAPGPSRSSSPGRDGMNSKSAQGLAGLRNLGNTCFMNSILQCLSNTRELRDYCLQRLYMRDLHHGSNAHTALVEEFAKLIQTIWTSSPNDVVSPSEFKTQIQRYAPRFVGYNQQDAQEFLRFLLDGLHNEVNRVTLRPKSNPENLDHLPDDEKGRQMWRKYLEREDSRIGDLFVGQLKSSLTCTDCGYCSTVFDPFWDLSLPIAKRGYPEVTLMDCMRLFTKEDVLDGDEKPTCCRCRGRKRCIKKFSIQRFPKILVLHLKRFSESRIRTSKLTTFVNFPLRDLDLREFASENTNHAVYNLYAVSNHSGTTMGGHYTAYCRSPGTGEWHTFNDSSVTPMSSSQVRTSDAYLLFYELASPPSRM
Sequence of DNA polymerase III PolC-type (Bacillus subtilis (strain 168)) (P13267 whole entry, looked up): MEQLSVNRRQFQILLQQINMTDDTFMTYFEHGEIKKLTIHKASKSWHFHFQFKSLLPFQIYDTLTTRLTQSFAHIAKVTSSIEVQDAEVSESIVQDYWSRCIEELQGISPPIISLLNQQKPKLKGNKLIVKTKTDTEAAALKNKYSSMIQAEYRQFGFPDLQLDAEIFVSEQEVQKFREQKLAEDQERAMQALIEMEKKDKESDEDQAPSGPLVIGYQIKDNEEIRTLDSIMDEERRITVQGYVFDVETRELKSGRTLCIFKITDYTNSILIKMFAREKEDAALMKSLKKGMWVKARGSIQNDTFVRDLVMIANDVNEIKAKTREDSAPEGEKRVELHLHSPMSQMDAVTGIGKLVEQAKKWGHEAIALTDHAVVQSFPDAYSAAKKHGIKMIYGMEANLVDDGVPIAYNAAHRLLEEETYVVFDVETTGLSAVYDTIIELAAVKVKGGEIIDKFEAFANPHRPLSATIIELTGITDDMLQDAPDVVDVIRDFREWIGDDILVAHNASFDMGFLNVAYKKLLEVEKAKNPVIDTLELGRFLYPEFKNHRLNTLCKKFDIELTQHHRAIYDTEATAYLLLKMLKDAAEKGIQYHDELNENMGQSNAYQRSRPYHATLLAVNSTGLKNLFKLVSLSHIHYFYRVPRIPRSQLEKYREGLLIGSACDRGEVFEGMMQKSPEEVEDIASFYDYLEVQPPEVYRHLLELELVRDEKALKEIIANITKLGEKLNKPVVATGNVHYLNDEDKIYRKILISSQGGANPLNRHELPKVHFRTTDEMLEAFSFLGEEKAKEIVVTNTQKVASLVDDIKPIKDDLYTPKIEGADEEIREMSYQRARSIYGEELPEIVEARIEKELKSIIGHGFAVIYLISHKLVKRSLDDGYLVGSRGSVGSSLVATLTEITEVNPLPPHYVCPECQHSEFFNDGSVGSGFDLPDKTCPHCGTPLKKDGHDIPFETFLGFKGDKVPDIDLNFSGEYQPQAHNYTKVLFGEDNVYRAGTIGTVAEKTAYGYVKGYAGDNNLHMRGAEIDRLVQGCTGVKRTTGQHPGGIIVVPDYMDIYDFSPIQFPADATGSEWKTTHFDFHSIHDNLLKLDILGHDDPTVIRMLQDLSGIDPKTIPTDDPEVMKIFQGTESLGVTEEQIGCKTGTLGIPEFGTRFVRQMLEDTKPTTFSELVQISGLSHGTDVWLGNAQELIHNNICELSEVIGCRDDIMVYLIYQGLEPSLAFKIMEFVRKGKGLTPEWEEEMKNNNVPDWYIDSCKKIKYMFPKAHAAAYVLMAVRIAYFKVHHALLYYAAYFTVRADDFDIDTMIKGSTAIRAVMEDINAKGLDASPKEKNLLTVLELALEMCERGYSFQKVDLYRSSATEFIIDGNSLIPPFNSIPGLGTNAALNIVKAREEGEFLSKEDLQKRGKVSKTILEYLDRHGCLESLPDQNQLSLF
Sequence of Tumor susceptibility gene 101 protein (Homo sapiens) (Q99816 whole entry, looked up, the tested form may be a part): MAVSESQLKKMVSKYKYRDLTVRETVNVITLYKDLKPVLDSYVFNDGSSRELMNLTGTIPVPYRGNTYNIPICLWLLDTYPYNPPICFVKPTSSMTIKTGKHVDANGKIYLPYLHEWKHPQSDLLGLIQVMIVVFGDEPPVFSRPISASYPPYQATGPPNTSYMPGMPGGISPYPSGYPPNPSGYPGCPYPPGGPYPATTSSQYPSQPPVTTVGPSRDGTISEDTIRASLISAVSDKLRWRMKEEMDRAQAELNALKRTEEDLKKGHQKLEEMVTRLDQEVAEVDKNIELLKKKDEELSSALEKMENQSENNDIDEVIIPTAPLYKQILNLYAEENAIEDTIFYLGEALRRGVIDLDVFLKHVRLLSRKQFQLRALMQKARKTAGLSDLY

OC[C@H]1O[C@H](n2cnc3c(N[C@H]4CCC[C@@H]4O)ncnc32)[C@H](O)[C@@H]1O
not listed: [8] | [9]
inactive: all other assays above

CN1CCc2cc(Cl)c(O)cc2[C@@H](c2ccccc2)C1
not listed: [8] | [9]
inactive: all other assays above

c1ccc(C(NCCNC(c2ccccc2)c2ccccc2)c2ccccc2)cc1
active: [3] 13.1 µM | [4] 18.5 µM
not listed: [8] | [9]
inactive: all other assays above

Nc1ncnc2c1nc(Sc1ccc(Cl)cc1)n2[C@H]1OC2COP(=O)(O)O[C@@H]2C1O (stereo not given in full)
not listed: [8] | [9]
inactive: all other assays above

C[C@]12C=CC(=O)C=C1CC[C@@H]1C2=CC[C@]2(C)[C@@H](C(=O)CN3CCN(c4cc(N5CCCC5)nc(N5CCCC5)n4)CC3)CC[C@@H]12
not listed: [8] | [9]
inactive: all other assays above

Nc1nc2c(cnn2CCc2ccccc2)c2nc(-c3ccco3)nn12
not listed: [8] | [9]
inactive: all other assays above

Cn1c(=O)[nH]c2ncn(C)c2c1=O
inactive: all assays above

O=C1NC(=O)c2cc(Nc3ccccc3)c(Nc3ccccc3)cc21
not listed: [8] | [9]
inactive: all other assays above

CN1CCN(c2nc3cc(C(F)(F)F)ccc3n3cccc23)CC1
not listed: [8] | [9]
inactive: all other assays above

C[C@H]1CC2C3CCC4=CC(=O)C=C[C@]4(C)[C@@]3(Cl)[C@@H](O)C[C@]2(C)[C@@]1(O)C(=O)CO (stereo not given in full)
not listed: [8] | [9]
inactive: all other assays above

CCCn1c(=O)c(C)cn2nc(N)nc12
not listed: [8]
inactive: all other assays above

O=c1onc2cnc3ccccc3n12
not listed: [8] | [9]
inactive: all other assays above

c1ccc(C(NCc2cccnc2)(c2ccccc2)c2ccccc2)cc1
not listed: [8] | [9]
inactive: all other assays above

CCCCCCCCCCCCCCSCC(=O)O
not listed: [8]
inactive: all other assays above

CCCCCCC/C=C\CCCCCCCCC(=O)O
not listed: [8]
inactive: all other assays above

C=C1C[C@@]23CC[C@H]4[C@@](C)(CCC[C@@]4(C)C(=O)OC4OC(CO)C(O)C(O)C4O)[C@@H]2CC[C@]1(OC1OC(CO)C(O)C(O)C1OC1OC(CO)C(O)C(O)C1O)C3 (stereo not given in full)
not listed: [8] | [9]
inactive: all other assays above

CCc1ccc2c(-c3cccc(Cl)c3)nc(=O)n(CC)c2n1
not listed: [8] | [9]
inactive: all other assays above

N#C/C(=C\c1ccc(O)c(O)c1)C(=O)NCCCNC(=O)/C(C#N)=C/c1ccc(O)c(O)c1
not listed: [6] | [9]
inactive: all other assays above

CCCC(=O)NCCc1c2n(c3ccc(OC)cc13)CCCc1ccccc1-2
not listed: [8] | [9]
inactive: all other assays above

CC(C)(CO)Cc1cc(C(C)(C)C)c(O)c(C(C)(C)C)c1
not listed: [8] | [9]
inactive: all other assays above

CC(=O)O[C@H]1Cc2ccccc2N(C(N)=O)c2ccccc21
not listed: [8]
inactive: all other assays above

CCCn1c(=O)c2[nH]c(C3CCCC3)nc2n(CCC)c1=O
not listed: [8] | [9]
inactive: all other assays above

Cc1nc2n(c(=O)c1CCN1CCC(c3noc4cc(F)ccc34)CC1)CCCC2O (stereo not given)
not listed: [8]
inactive: all other assays above

CCCCCCCCCCCCCCCCCCOC[C@H](COP(=O)([O-])OCC[N+](C)(C)C)OC
not listed: [6] | [8] | [9]
inactive: all other assays above

CCCOC(=O)c1c(-c2ccccc2)nc(CC)c(C(=O)SCC)c1CCC
not listed: [8]
inactive: all other assays above

Cc1cc(Cn2cnc3c2C[C@@H](C(=O)O)N(C(=O)C(c2ccccc2)c2ccccc2)C3)ccc1N
not listed: [8]
inactive: all other assays above

CC1=C(/C=C/C(C)=C/C=C/C(C)=C\C(=O)O)C(C)(C)CCC1
not listed: [4] | [9]
inactive: all other assays above

NCCNS(=O)(=O)c1cccc2c(Cl)cccc12
active: [3] 16.5 µM
not listed: [4] | [9]
inactive: all other assays above

Cc1cccc(C(=O)NCN2CCN(c3ccccc3C#N)CC2)c1
not listed: [8]
inactive: all other assays above

CCC1(O)CC2CN(CCc3c([nH]c4ccccc34)[C@@](C(=O)OC)(c3cc4c(cc3OC)N(C=O)C3[C@]45CCN4CC=C[C@@](CC)([C@@H](OC(C)=O)[C@]3(O)C(=O)OC)[C@H]45)C2)C1 (stereo not given in full)
active: [8] 0.0447 µM
not listed: [4] | [9]
inactive: all other assays above

Nc1nc2c(nc(Br)n2C2OC3COP(=O)(O)O[C@@H]3C2O)c(=O)[nH]1 (stereo not given in full)
not listed: [8]
inactive: all other assays above

CC(C)NC[C@H](O)COc1cccc2ccccc12
not listed: [8]
inactive: all other assays above

CCCCCCCCCCC/C=C\C(C)(C)/C=C\CCCC(=O)O
not listed: [5] | [8]
inactive: all other assays above

CC(C)[C@@H]1CC[C@@H](C)C[C@@H]1P(=O)(c1ccccc1)c1ccccc1
not listed: [8]
inactive: all other assays above

COc1ccc(CCn2nnnc2C2(c3ccc(C)cc3)CC2)cc1
not listed: [8]
inactive: all other assays above

CCCc1c(-c2ccc(O)cc2)nn(-c2ccc(O)cc2)c1-c1ccc(O)cc1
not listed: [5] | [8] | [9]
inactive: all other assays above

CCCCCCN(CCCCCC)C(=O)Cc1c(-c2ccc(F)cc2)[nH]c2ccccc12
not listed: [4]
inactive: all other assays above

[N-]=[N+]=Nc1ccc(C(=O)CSC[C@H](NC(=O)CC[C@H](N)C(=O)O)C(=O)NCC(=O)O)cc1
not listed: [5] | [6] | [8]
inactive: all other assays above

C=CCN1CCc2cc(O)c(O)cc2C(c2ccccc2)C1 (stereo not given)
not listed: [4]
inactive: all other assays above

Nc1ccc2c3c(cccc13)C(=O)NC2=O
inactive: [1] | [2] | [3] | [8] | [6]

COc1cc(/C=C(\C#N)C(=O)c2ccc(O)c(O)c2)cc(I)c1O
active: [5] 14.7 µM
inactive: [1] | [2] | [3] | [4] | [7]

CCN(c1nc(N)c(C(=O)N=C(N)N)nc1Cl)C(C)C
not listed: [8]
inactive: all other assays above

CC(=O)SC1CC2=CC(=O)CC[C@]2(C)C2CC[C@@]3(C)C(CC[C@@]34CCC(=O)O4)C12 (stereo not given in full)
not listed: [8]
inactive: all other assays above

N[C@H](C(=O)O)[C@H](Cc1ccccc1)C(=O)O
not listed: [8]
inactive: all other assays above

Nc1ncnc2c1c(-c1ccc(Oc3ccccc3)cc1)cn2C1CCCC1
active: [8] 3.16 µM
not listed: [4] | [9]
inactive: all other assays above

CC(C)[C@H](NC(=O)OCc1ccccc1)C(=O)N[C@H](C=O)Cc1ccccc1 (Cbz-Val-Phe-aldehyde)
not listed: [8]
inactive: all other assays above

COc1cc(/C=C(\C#N)C(=O)Nc2nnc(C(F)(F)F)s2)ccc1OCc1ccc(C(F)(F)F)cc1C(F)(F)F
active: [6] 10.6 µM
inactive: [1] | [2] | [3] | [4] | [7]

O=c1[nH]c(=S)[nH]c(-c2ccccc2)c1Cc1c(O)ccc2ccccc12
not listed: [6] | [8] | [9]
inactive: all other assays above

CN1CC(O)C(O)C(O)C1CO (stereo not given)
not listed: [8]
inactive: all other assays above

C=C1C[C@@]23CC[C@H]4[C@@](C)(CCC[C@@]4(C)C(=O)O)[C@@H]2CC[C@]1(O)C3
not listed: [8]
inactive: all other assays above

CC[n+]1c(/C=C/C=C2/N(C)c3ccccc3C2(C)C)sc2ccccc21
inactive: [1] | [2] | [6]
active: [3] 0.0521 µM | [4] 0.0826 µM

NCC(O)C1CCCCCCC1 (stereo not given)
not listed: [8]
inactive: all other assays above

Nc1ncnc2c1nc(Br)n2C1OC2COP(=O)(O)O[C@@H]2C1O (stereo not given in full)
not listed: [8]
inactive: all other assays above

CCCC[C@@]1(C2CCCC2)Cc2cc(OCC(=O)O)c(Cl)c(Cl)c2C1=O
not listed: [8]
inactive: all other assays above

O=c1cc(-c2ccccc2)[nH]c2nc(Cl)ccc12
active: [8] 6.31 µM
not listed: [4]
inactive: all other assays above

CCCCCCCCCCC(C)(C)C(=O)Nc1c(OC)cc(OC)cc1OC
not listed: [6] | [8]
inactive: all other assays above

CCN(CC)CCCCCCCCOC(=O)c1cc(OC)c(OC)c(OC)c1
not listed: [4] | [9]
inactive: all other assays above
